This is an account of results in PubChem BioAssay AID2148 (The Scripps Research Institute Molecular Screening Center, 2009).

Structures are written as SMILES. In all, about 2,400 compounds went through this assay and about 1,500 (62%) were called active. No stated cut-off is given here; in the data, active means inhibition above about 22%; inactive means the rest. The set was probably picked from earlier hits. Many of the other results were omitted from the sample, so actives are more common in it than they were.

In this experiment the target is Melanin-concentrating hormone receptor 1 (Homo sapiens) (UniProt Q99705). Put plainly: antagonism of human MCHR1 receptor – cell-based, fluorescence, counter-screen for GPR7 antagonist project (AID 2148).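 Further: 0% = vehicle with agonist and 100% = vehicle without agonist.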 The note with it: MCHR1-expressing cells, fluorescence antagonist assay; at 4.4 µM; hits give high values. In general terms: The purpose of a counterscreen is to sort out artefacts and off-target activity.
On to `CCOC(=O)C1(Cc2ccc(Cl)cc2)CCN(C(C)CCn2cccn2)CC1` (stereo not drawn), for which the inhibition is 26% (active). The figure for `CCOc1ccc(-c2cc(C)[n+](CCN(CC)CC)c(-c3ccc(OCC)cc3)c2)cc1` is 46.5% (active); for `COc1ccc(Br)cc1CNCCc1cccc(Cl)c1` it is 44.1% (active).

For orientation: inhibition means the percentage by which the read-out fell short of the control.
